GAA850 FXN act: increases GAA850 frataxin promoter reporter activity | HEK293 lucGAA850 FXN promoter luciferase reporter, 24 h; percent of 10 µM SAHA response | activation, % at 6 µM | actives 0.56% (n = 360,000) | AID 540364;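 active = activation above the average of all compounds screened plus 3 SD, cutoff fixed separately per campaign, cut at about 7.5% in these data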
PAX8 reporter: lowers PAX8-driven luciferase in RMG-I cells. RMG-I TPO-luciferase reporter, SteadyGlo, 24 h. inhibition, % at 12.6 µM. actives 1.2% (n = 360,000). AID 652154;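 active = mean replicate inhibition at least 60% with every replicate also reaching 60%; inconclusive = only one of the two criteria is met; inactive = mean below 60% and not all replicates reaching 60%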;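 note: luciferase light reporting Pax8 driven TPO promoter activity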
F508del corr: correctors of CFTR F508del function in bronchial epithelial cells. CFBE cells, YFP halide quenching; stimulated with forskolin plus potentiator P3; % fluorescence drop versus neutral controls. activity (quench increase), % at 7.58 µM. actives 0.36% (n = 350,000). AID 720511;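 active = mean added fluorescence quench of at least 8% versus neutral control, with both replicates also reaching 8%; inconclusive = only one of the mean or replicate conditions met; inactive = mean below 8% and not both replicates reaching 8%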;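 note: cells transiently co-express mutant CFTR-F508del with the halide-sensitive YFP; corrector assay measuring rescue of mutant channel to the surface after 24 h compound exposure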
EWS-Fli block: inhibitors of EWS/Fli oncoprotein transcriptional activity; AID 651661; actives 0.67% (n = 350,000); inhibition, % at 12.6 µM; A673 NR0B1-luciferase reporter, viability-normalised;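 active = mean inhibition of at least 50% after viability correction, with every replicate also passing that limit; inconclusive = mean reaches 50% but only one of two replicates passes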;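 note: firefly luciferase signal divided by Alamar Blue viability fluorescence both relative to DMSO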
Env fusion inh: blocks HIV Env-driven cell-cell fusion; AID 651610; actives 1.1% (n = 360,000); inhibition, % at 12.3 µM; HeLa-JRFL Env/CEM21 cell fusion, luciferase;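 active = mean replicate inhibition score of at least 50 and every replicate individually at or above 50; inconclusive = only one of the two criteria met; inactive = mean below 50 and not all replicates reaching 50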
A number is an active result; - = inactive; ? = inconclusive; . = not tested or not shown. Only some compounds are listed: those with a hit (about 2.5% of all), similar ones and a draw of the others.

SMILES	GAA850 FXN act	PAX8 reporter	F508del corr	EWS-Fli block	Env fusion inh
O=C(Nc1ccc(CN2CCOCC2)cc1)c1ccc(-c2cccc(Cl)c2)o1	-	.	.	.	77.4
Cc1cc(C)cc(Oc2cc(NC(=O)c3cn(C)nc3C)cc([N+](=O)[O-])c2)c1	-	.	.	.	59.4
COc1ccc(S(=O)(=O)N(C)C[C@@H]2OCCCC[C@@H](C)Oc3ccc(NS(C)(=O)=O)cc3C(=O)N([C@@H](C)CO)C[C@@H]2C)cc1	.	-	-	-	-
CN(C)C(=O)C[C@@H]1CC[C@@H](NC(=O)NC2CCCCC2)[C@H](CO)O1	.	-	-	-	-
Oc1ccc(CCNc2c3ccccc3nc3ccccc23)cc1O	-	-	-	70.5	-
CCOc1ccc(N(C)S(=O)(=O)c2ccc(-c3cc(C)no3)s2)cc1	-	-	-	54.9	-
O=C(O)c1cccc(COc2ccc(CO)cc2Cl)c1	-	.	-	89	.
CCc1ccn2cc(-c3ccc4c(c3)OCO4)nc2c1	-	80	-	83	-
C[C@H]1CN([C@@H](C)CO)C(=O)c2cccc(NC(=O)CCCCCC(=O)Nc3ccccc3N)c2O[C@H]1CN(C)Cc1ccc(Oc2ccccc2)cc1	.	-	-	-	.
COc1ccc2c3c(n(C)c2c1)[C@@H](CO)N(C(=O)C1CCCC1)CC31CCN(C)CC1	.	-	-	-	.
C/C=C/c1ccc([C@@H]2[C@@H](CO)N(C(=O)COC)[C@H]2CNC(=O)CC)cc1	.	-	-	-	.
COc1ccc(S(=O)(=O)Nc2ccc3c(c2)C(=O)N([C@@H](C)CO)C[C@H](C)[C@@H](CN(C)Cc2ccc(C(F)(F)F)cc2)OCCCC[C@H](C)O3)cc1	.	106	-	-	-
CC1(NC(=O)CCc2ccccc2)CCN(CCCc2ccccc2)C1=O (stereo not drawn)	-	-	-	-	-
C[C@@H]1CN([C@@H](C)CO)C(=O)c2cc(NS(=O)(=O)c3ccc(Cl)cc3)ccc2O[C@H]1CN(C)C	.	-	-	-	.
COc1ccc2c3c([nH]c2c1)[C@H](CO)N(Cc1ccncc1)CC31CN(Cc2ccc(-c3ccccn3)cc2)C1	.	-	-	-	.
O=C(NCCCN1CCc2ccccc2C1)Nc1ccc(Cl)cc1	-	.	.	.	78.7
CCCNC(=O)C[C@H]1C[C@@H]2c3cc(NC(=O)c4cccnc4)ccc3O[C@@H]2[C@@H](CO)O1	.	-	-	-	-
Clc1ccc(Cn2cnc3ccccc32)cc1	-	-	-	-	-
CS(=O)(=O)Nc1ccc2c(c1)[C@@H]1C[C@@H](CC(=O)NCc3cc(F)ccc3F)O[C@@H](CO)[C@@H]1O2	.	-	-	-	-
Nc1nnnn1/N=C/C=C/c1ccccc1	-	.	.	.	.
C[C@@H]1CN([C@@H](C)CO)C(=O)Cc2cc(NC(=O)Nc3ccc4c(c3)OCO4)ccc2O[C@H]1CN(C)C(=O)NC1CCCCC1	.	-	-	-	-
COc1ccc(-c2cnc3c(c2)C(=O)N([C@@H](C)CO)C[C@H](C)[C@@H](CN(C)C(=O)Cc2ccncc2)O3)cc1	.	-	-	-	-
C#CCN(C[C@@H]1[C@@H](OC(=O)Nc2cccs2)[C@@H](OC(=O)Nc2cccs2)Cn2c(=O)ccc(=O)n21)S(=O)(=O)c1ccc(C)cc1	-	113	-	?	.
C/C(=N\NC(=O)CCc1ccccc1)C1C(=O)c2ccccc2C1=O	-	-	-	-	-
CCn1c2ccccc2c2cc(NC(=O)CNCc3ccccc3OC)ccc21	-	-	-	56.8	-
SMILES	GAA850 FXN act	PAX8 reporter	F508del corr	EWS-Fli block	Env fusion inh
Cc1cc(C)n(-c2nc(NCCN(C)C)c3c4c(sc3n2)CCCC4)n1	-	96.8	-	-	-
CCC(=O)N1CC2(CCN(C(C)=O)CC2)c2c([nH]c3cc(OC)ccc23)[C@@H]1CO	.	.	-	-	-
COc1ccc(N2CCN(C(=O)c3ccc(CS(=O)c4cccc(C)c4)o3)CC2)cc1 (stereo not drawn)	-	-	-	.	-
C[C@H](CO)N1C[C@H](C)[C@@H](CN(C)Cc2ccc(-c3ccccc3)cc2)Oc2c(NC(=O)C3CC3)cccc2C1=O	.	.	-	-	.
CCc1ccc(NC(=O)CSc2nc3n[nH]c(C)c3c(=N)n2-c2cccc(OC)c2)cc1	-	.	.	.	59
O=C(Oc1c(-c2ccccc2Cl)oc2ccccc2c1=O)c1ccc(Cl)cc1	-	68	-	-	.
O=C(N/N=C/c1ccc([N+](=O)[O-])o1)c1ccc(O)cc1	-	-	-	65	-
CS(=O)(=O)Nc1cccc(-c2cc(NC=O)c3ncc(-c4ccc(F)cc4)n3c2)c1	-	81	-	-	-
O=C(CC(F)(F)F)N1C[C@@H]2[C@H](c3ccccc31)[C@H](CO)N2CC1CCOCC1	.	-	-	-	.
C[C@@H]1CN([C@H](C)CO)C(=O)c2cc(NC(=O)NC3CCCCC3)ccc2O[C@@H](C)CCCCO[C@H]1CN(C)Cc1ccc(C(F)(F)F)cc1	.	105.1	-	-	?
C[C@@H]1CN([C@@H](C)CO)C(=O)Cc2cc(NC(=O)Cc3cn(C)c4ccccc34)ccc2O[C@@H]1CN(C)S(=O)(=O)c1cccs1	.	-	-	-	-
O=C(C[C@H]1CC[C@@H]2NC[C@@H](O)COC[C@H]2O1)Nc1nccs1	.	-	-	-	-
COc1cccc(-c2ccc3c(c2)[C@H]2[C@H](CCN2S(=O)(=O)c2ccccc2F)[C@@H](CO)N3)c1	.	101.0	-	-	.
CC(C)CCN1CCN=C1Nc1ccccc1	-	-	-	-	60
CO[C@@H]1CC[C@@H]2CCN(C)C(=O)CC3(CCCCC3)CN(C)C(=O)c3cc(C#N)ccc3OC[C@H]1O2	.	-	.	-	-
CCCOP(=O)(c1ccc(N(C)C)cc1)C(O)c1c(Cl)cccc1Cl (stereo not drawn)	-	-	-	-	72.8
COc1ccc(Cc2c(-c3ccc(OC)c(OC)c3)nc3c(C)cc(Br)cn23)c(C)c1	.	66	-	-	-
C[C@@H]1CN([C@H](C)CO)C(=O)c2cc(NS(=O)(=O)c3cccs3)ccc2O[C@@H](C)CCCCO[C@@H]1CN(C)S(C)(=O)=O	.	-	-	-	.
C#CCN(C[C@H]1[C@H](OC(=O)Nc2cccs2)[C@H](OC(=O)Nc2cccs2)CN(C(=O)OC(C)C)N1C(=O)OC(C)C)S(=O)(=O)c1ccc(C)cc1	.	?	-	-	117
O=C(c1cnccn1)N1CCc2c([nH]c3ccccc23)C1c1cccc(Cl)c1 (stereo not drawn)	-	-	-	-	-
O=S(=O)(c1ccccc1S(=O)(=O)N1CCCCC1)N1CCCCC1	-	.	-	-	.
CN1C(=O)c2cc(NS(=O)(=O)CC(F)(F)F)ccc2OC[C@H]2O[C@@H](CC(=O)Nc3cccc(F)c3)CC[C@@H]21	.	-	.	-	-
Oc1cccc2ccc(Nc3ccccn3)nc12	-	.	.	.	60
C=C[C@H](Cc1ccccc1)N(Cc1ccccc1)S(=O)(=O)N(Cc1ccccc1)[C@H](C=C)Cc1ccccc1	-	-	-	-	60.8
CCOc1ccc(NC(=O)CN(c2ccc([N+](=O)[O-])cc2)S(=O)(=O)c2ccccc2)cc1	-	-	15	-	-
COc1cc(C2c3cc4c(cc3OC(NCc3ccccc3)C2C)OCO4)cc(OC)c1OC (stereo not drawn)	-	?	-	?	-
